Assay outcomes: PubChem, National Center for Advancing Translational Sciences (NCATS)
Cruzain noTriton: inhibitors of Trypanosoma cruzi cruzain without detergent. P25779. purified cruzain, Z-FR-AMC fluorescence, no detergent. Potency, µM, inactives show max response, negative = inhibition, most hits filed as inhibitors. 200,000 tested, 2.3% active. AID 1476;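 further: plate controls were enzyme without inhibitor for no effect and buffer without enzyme for full effect; nearly all actives have a fitted effect of over 40% in size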
Target sequence (P25779 123-467 limits assumed): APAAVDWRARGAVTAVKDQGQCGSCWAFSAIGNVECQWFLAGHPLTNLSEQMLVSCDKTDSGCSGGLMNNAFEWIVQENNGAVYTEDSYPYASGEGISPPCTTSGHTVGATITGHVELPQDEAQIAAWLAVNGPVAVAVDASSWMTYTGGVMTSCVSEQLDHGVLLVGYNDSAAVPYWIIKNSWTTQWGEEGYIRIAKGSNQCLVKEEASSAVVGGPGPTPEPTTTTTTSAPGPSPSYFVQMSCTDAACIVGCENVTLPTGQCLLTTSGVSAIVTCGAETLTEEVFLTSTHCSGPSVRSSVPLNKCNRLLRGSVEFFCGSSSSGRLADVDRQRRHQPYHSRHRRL
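Detergent-free condition (0.00005% Triton X-100) in acetate buffer pH 5.5 with DTT. 1.5 nM enzyme and compound were pre-mixed 15 min, then 2 uM Z-FR-AMC substrate added; reaction progress from fluorescence change between first and third reads (60 s).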
Cruzain Triton: cruzain (T. cruzi) inhibition with detergent | 200,000 tested, 0.43% active | Potency, µM, without a hit: max response, negative = inhibition, most hits filed as inhibitors | P25779 | purified cruzain, Z-FR-AMC fluorescence, 0.01% Triton;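 further: plate controls were neutral wells for no effect and buffer without enzyme for full effect; nearly all actives have a fitted effect of over 40% in size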
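Detergent-containing run (0.01% Triton X-100) in acetate buffer pH 5.5 with 5 mM DTT: enzyme at 1.5 nM final, 15 min compound preincubation at room temperature, then 2 uM Z-FR-AMC substrate. Activity taken as 60 s fluorescence increase at 360/450 nm.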
An asterisk follows results filed as active; ? = inconclusive. This is a sample that favours compounds with a hit; in the whole collection about 2.6% have one here. The call rests on the fitted dose curve; in most records, active means well fitted curve in the direction sought with a large enough effect; inconclusive means small, poorly fitted or top-dose-only effect, or another doubt; inactive means no such curve, though single readings can be large; an effect the other way counts as inactive or inconclusive. Potency means the concentration at half of the fitted maximal effect.

SMILES | Cruzain noTriton | Cruzain Triton
CC(=O)C(N=Nc1ccccc1)(Sc1nnc(-c2ccccc2)n1-c1ccccc1)C(C)=O | -25% | 1%
COc1cc(-c2cc3n(C)c(C)c(CCC(=O)O)c(=O)n3n2)cc(OC)c1OC | -10% | -3%
Cc1ccc(NC(=O)c2nnn(Cc3cccc(C(F)(F)F)c3)c2N)c(C)c1 | ? | 0%
CC1=Nc2cc(C(=O)NC3CCCCC3)ccc2Sc2ccc(Cl)cc21 | 25µM* | -5%
O=C(Cn1c(=O)n(Cc2ccc3c(c2)OCO3)c(=O)c2ccc(C(=O)NC3CCCCC3)cc21)Nc1ccccc1F | 13µM* | 0%
C=CCC(CC=C)(CNC(=O)C(=O)Nc1ccc(C)cc1)c1ccccc1 | -2% | 0%
Cc1cc(Br)c(OCc2ccc(C(=O)N/N=C3\CC4CC=CC34)cc2)c(Br)c1 (stereo not drawn) | 20µM* | -6%
Cn1c(=N)c(S(=O)(=O)c2ccc(F)cc2)cc2c(=O)n3ccccc3nc21 | ? | 32µM*
CCOc1ccc2c(c1)c1nnc(SCC(=O)N3CCCCC3C)nc1n2C (stereo not drawn) | ? | 0%
CC1(C)CCC(C)(C)c2cc(C(=O)Nc3ccc(C(=O)O)cc3)ccc21 | -10% | 2%
Cc1cc2oc(=O)cc(CSc3nnc(-c4cccs4)o3)c2cc1C(C)C | 13µM* | -6%
CCCc1cc(C(=O)Nc2sc(C)c(C)c2C(=O)OCC)no1 | 20µM* | -3%
CN(C)S(=O)(=O)c1ccc(N2CCCC2)c(C(=O)Nc2nc3c(ccc4ccccc43)s2)c1 | 7.9µM* | -4%
[N-]=[N+]=[N-] | -2% | -2%
CCOc1ccccc1NC(=O)Cn1c(=O)n(CCCC(=O)NCCc2ccc(C)cc2)c(=O)c2ccccc21 | 10% | -2%
CC(C)CN(CCCNC(=O)c1cn(C)c2ccc(S(=O)(=O)N(C)C3CCCCC3)cc2c1=O)CC(C)C | -12% | -1%
O=S(=O)(c1ccccc1)N1CCn2c(nc3ccccc32)C1 | -13% | -7%
COC(=O)Cn1c(=NC(=O)c2ccc(Cl)s2)sc2cc(F)ccc21 | 25µM* | -9%
COc1ccc(NC(=O)c2ccc3c(c2)CCN3S(=O)(=O)c2ccc(C)cc2)cc1Cl | 7.9µM* | 1%
O=C(NNC(=O)c1sc2cccc(Cl)c2c1Cl)NC1CCCCC1 | -7% | -9%
COc1ccc(NC(=O)Cn2nc(-c3ccccc3)c3cnc4ccc(C)cc4c32)cc1 | -10% | -1%
CCC(C)NC(=O)COC(=O)c1ccccc1OCC(=O)Nc1ccc(Br)cc1 (stereo not drawn) | 15% | 3%
COc1ccc(-c2nc3c4ccccc4n(CC(=O)Nc4cc(F)ccc4F)c(=O)n3n2)cc1 | -17% | 0%
CCCCn1c(SCC(=O)NCc2ccc(C)cc2)nc2c(sc3ccccc32)c1=O | 6% | 3%
CCOc1ccc(S(=O)(=O)Nc2ccc3c(c2)CCCN3S(=O)(=O)c2ccc(C)cc2)cc1 | ? | -2%
SMILES | Cruzain noTriton | Cruzain Triton
Cc1ccc(-c2nnc(SCC(=O)n3c4c(c5ccccc53)CCCC4)o2)cc1 | -18% | 1%
CCOc1ccc(-c2nc(CSCC(=O)N3CCN(c4cccc(C(F)(F)F)c4)CC3)c(C)o2)cc1 | ? | -8%
COc1cccc(/C=C2\SC(=O)N(CCC(=O)NNC(=O)c3ccccc3Cl)C2=O)c1 | ? | -5%
Cn1c(=O)oc2cc(S(=O)(=O)Nc3ccc4c(c3)OCO4)ccc21 | 32µM* | 2%
Cc1cccc(NC(=O)COC(=O)CNC(=O)C2CCCCC2)c1 | 7.9µM* | 7.1µM*
O=C(COC(=O)CNC(=O)c1ccc(Cl)cc1)Nc1ncc(C(F)(F)F)cc1Cl | 4µM* | 7.9µM*
Cc1ccc(-c2nc3nc(C)cc(N4CCN(c5cccc(C)c5C)CC4)n3n2)cc1 | 2% | -2%
COc1cc(-c2nn3c(-c4ccccc4)nnc3s2)cc(OC)c1OC | ? | 3%
Cc1ccc(NC(=O)CSc2ncc(S(=O)(=O)c3ccc(C(C)C)cc3)c(=O)[nH]2)cc1C | 2% | 0%
COc1cccc(Cn2c(=O)c(CCc3ccccc3)nc3cnc(OC)nc32)c1 | ? | -4%
Cc1ccc(NC(=S)NC(NC(=O)c2ccco2)C(Cl)(Cl)Cl)cc1 (stereo not drawn) | 15% | 4.5µM*
COc1cccc(-c2cncnc2NCc2cccc(C)c2)c1 | -2% | 4%
COc1ccc(-c2csc3nc(C)n(-n4cccc4)c(=O)c23)cc1OC | 8% | -5%
CCOC(=O)N1CCN(C2CC(=O)N(c3ccc(C)cc3)C2=O)CC1 (stereo not drawn) | 4% | 7%
CCC(Cn1nnc2ccccc2c1=O)NC(=O)Nc1cccc(Cl)c1 (stereo not drawn) | -9% | -5%
CCOc1ccc(/C=C/C(=O)Nc2sc3c(c2C(=O)OC)C(C(=O)OC)CC3)cc1 (stereo not drawn) | -2% | -7%
Cc1ccccc1-c1nc(CNC(=O)NC2CCCCC2)c(C)o1 | -10% | 1%
COc1cc(/C=C/c2ccc3cccc(OC)c3n2)c(OC(C)=O)c([N+](=O)[O-])c1 | ? | -4%
CN(C)S(=O)(=O)c1ccc(N2CCCC2)c(C(=O)Nc2nc(-c3ccc(F)c(F)c3)cs2)c1 | -12% | -4%
CCCCC(=O)N(c1ccc2oc(C)c(C(C)=O)c2c1)S(=O)(=O)c1ccc(F)cc1C | -11% | -1%
[S-]C(=Nc1ccc(Cl)cc1)N[n+]1ccccc1 | 7.9µM* | 20µM*
Cc1cccc(C2C=C(c3ccc(C)c(C)c3)Nc3nnnn32)c1 (stereo not drawn) | -5% | 1%
O=C(Nc1ccc2oc(-c3ccc4ccccc4c3)nc2c1)c1cc(Cl)ccc1Cl | 5µM* | -1%
O=c1c(-c2ccccc2)nc2cnc(N3CCOCC3)nc2n1Cc1ccc(F)cc1 | 2% | 3%
COc1ccc(CCNC(=O)c2cc3c(=O)n4cccc(C)c4nc3n(Cc3ccncc3)c2=N)cc1 | 13% | 1%
SMILES | Cruzain noTriton | Cruzain Triton
Cc1cc(=O)oc2cc(OCc3ccc(C(=O)N4CCN(c5ccc([N+](=O)[O-])cc5)CC4)cc3)ccc12 | 13µM* | -5%
O=C(Cn1c(=O)n(Cc2nc(-c3ccccc3)no2)c(=O)c2cc3c(cc21)OCO3)Nc1cccc(C(F)(F)F)c1 | 5µM* | 1%
CNC(=S)N/N=C/c1cc(C)n(-c2ccc(Cl)c(Cl)c2)c1C | 32µM* | -9%
O=C(CC(NC(=O)c1ccccc1)c1ccccc1)Nc1cccc2ccccc12 (stereo not drawn) | 25µM* | -3%
Cc1ccccc1NC(=O)COC(=O)CNC(=O)c1sc2ccccc2c1Cl | 3.2µM* | 7.9µM*
CC(=O)c1c(C)n([O-])c2ccc(C)cc2[n+]1=O | 1.6µM* | 0%
C[C@]12CC[C@H]3c4ccc(O)cc4CC[C@@H]3[C@H]1C/C(=N/O)[C@H]2O | -3% | -3%
CS(=O)(=O)N1CCC[C@@]2(CCN(c3ncccn3)C2)C1 | 0% | 3%
Cc1ccc(CSc2nc3ccc(NC(=O)C(C)C)cc3s2)cc1 | -13% | -3%
CCOC(=O)c1cc(C)n(CC2CCC(C(=O)Nc3ccccc3OC)CC2)c1C (stereo not drawn) | 26% | -8%
Cc1ccc2cc3cc(C(=O)N4CCN(c5ccccc5)CC4)oc3nc2c1 | -7% | -2%
Cc1ccccc1OCC(=O)N/N=C/c1cc2ccccc2nc1Cl | 1% | -1%
CCOc1ccc(NC(=O)CSc2ccc(-c3sc(-c4ccccc4)nc3C)nn2)cc1 | 4% | 0%
Cc1ccccc1Cn1c(CCCNC(=O)C2CCCCC2)nc2ccccc21 | -6% | -8%
COc1ccc(N(C(=O)c2ccc(C(C)(C)C)cc2)S(=O)(=O)c2ccc(Cl)cc2)cc1 | 10µM* | -3%
